Screening results as filed in PubChem.
The list is not random: actives were taken first. Their share in the collection is about 10%.
PNC inhibitor – inhibitors of perinucleolar compartment assembly; PC3M PTB-GFP, PNC prevalence imaging, 16 h; hits give low values; activity change (PNC), negative = inhibition, % at 10 µM; 140,000 tested, 3.1% active; AID 2417;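 active = readout at or below -70, meaning at least 70% loss of cells showing the perinucleolar compartment, a nuclear body marking cancer cells; inconclusive = readout between -30 and a set limit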
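Read-out is percentage of cells bearing a perinucleolar compartment, from automated 20x imaging of fixed, Hoechst-stained PC3M PTB-GFP cells. Cells were seeded 4 h, then exposed 16 h to compound (23 nl of library stock) in duplicate plates.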
HPGD block – inhibitors of human 15-hydroxyprostaglandin dehydrogenase (HPGD); P15428; AID 894; Potency, µM, usual class: inhibitors; 150,000 tested, 4.3% active; purified HPGD, NADH fluorescence kinetic, PGE2 substrate
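NADH formation kinetics: reaction with 30 uM PGE2 and 1 mM NAD+ (final), 20 nM enzyme, Tris-HCl pH 8 with Tween 20, after 15 min compound preincubation at room temperature. Fluorescence change, last versus first of five reads.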
ALOX12 inhib – blocks human 12-lipoxygenase activity. purified 12-hLO, xylenol orange hydroperoxide absorbance. Potency, µM (doses to about 57.1 µM), usual class: inhibitors. 150,000 tested, 0.12% active. AID 1452; active = well fitted inhibition curve with a large enough effect; inconclusive = small, poorly fitted or top-dose-only effect; note: nearly all actives have a fitted effect of over 55% in size
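Hydroperoxide formation by human 12-lipoxygenase from 40 uM arachidonic acid was followed colorimetrically via ferric-xylenol orange complex, using the 573/405 nm absorbance ratio. Enzyme concentration was 150 nM, with 30 min reaction at room temperature.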
LMNA splice mod – modulators of lamin A splicing; HeLa LMNA splicing GFP/RFP minigene ratio, 48 h; Potency, µM (series often up to 46.1 µM), hits mostly inhibitors; 200,000 tested, 0.01% active; AID 1487; active = well fitted inhibition curve with a large enough effect in the signal ratio, with a control signal flat, not every such curve was filed as active; inconclusive = small, poorly fitted or top-dose-only effect, or effect the other way, or a change in a side signal; the % refers to the signal ratio
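Read-out is the ratio of GFP to DsRed2 object intensity, acquired by 488 nm laser-scanning cytometry on HeLa lamin A-EGFP minigene reporter cells. Compound incubation 48 hrs at 37 °C in Opti-MEM with 2% FBS; DMSO 0.5% final.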
ALDH1A1 inh – inhibitors of human aldehyde dehydrogenase 1A1; P00352; Purified ALDH1A1, NADH fluorescence, propionaldehyde substrate; Potency, µM (doses to about 75.3 µM), most hits filed as inhibitors; 220,000 tested, 7.3% active
Target sequence (P00352 whole entry, looked up): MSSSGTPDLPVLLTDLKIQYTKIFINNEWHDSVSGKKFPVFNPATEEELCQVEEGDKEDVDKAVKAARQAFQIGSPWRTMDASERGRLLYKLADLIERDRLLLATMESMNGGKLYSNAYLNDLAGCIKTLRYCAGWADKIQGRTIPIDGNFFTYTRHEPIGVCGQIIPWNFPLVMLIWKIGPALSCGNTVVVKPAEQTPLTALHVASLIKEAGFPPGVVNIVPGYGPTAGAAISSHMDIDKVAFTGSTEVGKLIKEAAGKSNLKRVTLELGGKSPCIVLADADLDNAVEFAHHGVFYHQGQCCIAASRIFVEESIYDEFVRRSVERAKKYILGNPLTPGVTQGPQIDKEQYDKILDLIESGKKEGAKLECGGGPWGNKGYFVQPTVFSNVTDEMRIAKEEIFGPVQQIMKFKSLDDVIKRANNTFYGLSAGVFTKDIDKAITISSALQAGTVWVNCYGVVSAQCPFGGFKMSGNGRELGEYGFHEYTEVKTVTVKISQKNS
Numbers stand for hits; i = inactive; ? = inconclusive; nt = not tested or not shown; [ ] = another dose, or the depositor's remark. Unless noted, calls come from the whole dose curve; as a rule, active = well fitted inhibition curve with a large enough effect (not every such curve was filed as active); inconclusive = small, poorly fitted or top-dose-only effect, or another doubt; inactive = no such curve, though single readings can be large or run the other way.

SMILES | PNC inhibitor | HPGD block | ALOX12 inhib | LMNA splice mod | ALDH1A1 inh
CC(=O)NC(=S)Nc1sc2c(c1C#N)CCCCC2 | -115.2 | nt | i | i | 1.41µM
CC1(O)CC2C(CC1O)C2(C)C (stereo unspecified) | nt | i | i | i | i
COc1ccc(C(CC(=O)NCc2ccccc2)Sc2n[nH]c(-c3ccccc3)n2)cc1 (stereo unspecified) | i | 7.94µM | i | i | i
CCCCc1nn2c(=O)cc(COC(=O)c3ccc4c(c3)OCO4)nc2s1 | nt | nt | nt | i | nt
CC(C)c1ccc(N(C(=O)c2csnn2)C(C(=O)NC(C)(C)C)c2cccnc2)cc1 (stereo unspecified) | nt | nt | nt | i[9.22 µM] | 0.708µM
Nc1nonc1C(=O)NCCN=Cc1ccccc1O | i | i | i | i[0.0737 µM] | i
CCOc1cc2[nH]c(=O)n(CCCC(=O)N3CCN(c4cccc(Cl)c4)CC3)c(=O)c2cc1OCC | nt | nt | nt | i | nt
CCc1nc2ccccc2n1CC(C)C(=O)O (stereo unspecified) | -100.0 | i | i | i | i
CC(C)c1cnc2c(c1SCC(=O)c1ccc(Cl)cc1)c(=O)n(C)c(=O)n2C | nt | nt | nt | i | nt
O=[N+]([O-])c1cc(Br)c(O)c(C=Nc2ccc(N3CCOCC3)cc2)c1 | nt | nt | nt | nt | i
CCOC(=O)c1c(NC(=O)CN2CCOCC2)sc2c1CC(C)(C)OC2 | ? | i | i | i | 14.1µM
Cc1ccc(NC(=O)C(NC2CCCc3ccccc32)c2ccccc2)c([N+](=O)[O-])c1 (stereo unspecified) | i | i | i | ? | ?
Cc1cc(=O)[nH]c(N/N=C/C2=C(N3CCOCC3)C(=C\c3ccc(Cl)cc3)/CC2)n1 | i | i | i | i | 11µM
CN(Cc1ccncc1)C1CC(=O)N(c2ccc(Cl)cc2)C1=O (stereo unspecified) | i | i | i | i | i
CC(C)Cn1nnnc1S(=O)(=O)Cc1cccc(C#N)c1 | nt | i | nt | nt | 3.5µM
CCN(CC)C(=O)CSc1nc2cccnc2n1-c1ccccc1OC | i | i | i | i | ?
CC(C)=CCCC1(C)C=Cc2c(c(C)cc3c2[nH]c2ccccc23)O1 (stereo unspecified) | nt | i | nt | nt | i
Cc1ccc(N=C2NC(=O)/C(=C\c3ccco3)S2)cc1 | ? | ? | i | i | i
CN(C)S(=O)(=O)c1cccc(C(=O)Nc2cc(Cl)ccc2O)c1 | i | i | i | ? | ?
O=C(CCc1ccccc1)NNC(=O)c1ccco1 | i | 28.2µM | i | i | i
Cc1ccn2c(C(=O)NN=C3CCN(C)CC3)c(C)nc2c1 | nt | nt | nt | nt | 2.2µM
O=C(NNC(=O)c1cccc(Br)c1)Nc1ccc(Cl)cc1 | nt | nt | nt | i | i
Cc1ccc(N2CCN(C(=S)c3ccc(-c4cccc([N+](=O)[O-])c4)o3)CC2)cc1 | nt | nt | nt | i | 3.2µM
CCOc1ccc(C(=O)Nc2nnc(S(=O)(=O)N(CC)c3ccccc3C)s2)cc1 | nt | nt | nt | i | nt
O=C(Nc1ccccc1)N1CC2(CCN(C(=O)c3cnccn3)CC2)C1 | nt | i | i | nt | i
SMILES | PNC inhibitor | HPGD block | ALOX12 inhib | LMNA splice mod | ALDH1A1 inh
O=C(COC(=O)COc1ccc(Cl)cc1)Nc1ccc(N2CCOCC2)cc1 | nt | nt | nt | nt | i
O=C(NCC1COc2ccccc2O1)C1CCC(CNc2c(N3CCCCC3)c(=O)c2=O)CC1 (stereo unspecified) | ? | 14µM | i | i | i
COc1ccc(Nc2cc(C)nc3ncnn23)c(OC)c1 | ? | 16µM | i | i | i
CCOc1ccc(C2c3c(oc4cc(C)c(C)cc4c3=O)C(=O)N2CCCN(C)C)cc1OC (stereo unspecified) | ? | i | i | i | ?
COc1ccc(Nc2cc(C)nc3nc(C)nn23)c(OC)c1 | i | 8.9µM | i | i | i
Cc1ccc(C(=O)N2NC(c3ccccc3F)C3C(=O)N(c4cccc(C)c4)C(=O)C32)cc1 (stereo unspecified) | i | i | i | ? | 2.51µM
CCCCS(=O)(=O)N1CCc2nc(COc3ccccc3)c3c(c2C1)CO[C@@H](C)C3 | nt | i | i[11.4 µM] | i[9.22 µM] | i[13.5 µM]
N#CC(C#N)=C1C=CC=CN1/C(=C\c1ccccc1Cl)C(=O)c1ccccc1 | i | 7.9µM | i | ? | ?
COc1cccc(NC(=O)C(C#N)Cc2ccncc2)c1 (stereo unspecified) | i | i | i | i | i
COc1ccc(C2C(C(=O)N3CCN(c4ccccc4F)CC3)c3ccccc3C(=O)N2C)cc1 (stereo unspecified) | i | i | i | i | 0.89µM
S=c1[nH]nc(-c2ccco2)n1/N=C/c1cccc(Cl)c1Cl | i | 2µM | i | i | i
CCSC1=C(C#N)C(c2ccccc2Cl)CC(=O)N1 (stereo unspecified) | i | i | i | i | ?
